Source: the supplement of paper PMC3334620
Over roughly 33,000 sequences, “E-score (-0.5 to 0.5)” has its median near -0.041; the highest 2% begin near 0.37. The sample holds the highest values, similar sequences and a random draw of the others, so the mix is not that of the screen.

biological target: T1, Ecm22 (UniProt Q05958); experiment: PBM E-score (8-mer binding enrichment) (E-score (-0.5 to 0.5)); higher = stronger / more preferred TF binding; conditions: protein concentration: 200 nM; construct: GST-full length
T1 sequence: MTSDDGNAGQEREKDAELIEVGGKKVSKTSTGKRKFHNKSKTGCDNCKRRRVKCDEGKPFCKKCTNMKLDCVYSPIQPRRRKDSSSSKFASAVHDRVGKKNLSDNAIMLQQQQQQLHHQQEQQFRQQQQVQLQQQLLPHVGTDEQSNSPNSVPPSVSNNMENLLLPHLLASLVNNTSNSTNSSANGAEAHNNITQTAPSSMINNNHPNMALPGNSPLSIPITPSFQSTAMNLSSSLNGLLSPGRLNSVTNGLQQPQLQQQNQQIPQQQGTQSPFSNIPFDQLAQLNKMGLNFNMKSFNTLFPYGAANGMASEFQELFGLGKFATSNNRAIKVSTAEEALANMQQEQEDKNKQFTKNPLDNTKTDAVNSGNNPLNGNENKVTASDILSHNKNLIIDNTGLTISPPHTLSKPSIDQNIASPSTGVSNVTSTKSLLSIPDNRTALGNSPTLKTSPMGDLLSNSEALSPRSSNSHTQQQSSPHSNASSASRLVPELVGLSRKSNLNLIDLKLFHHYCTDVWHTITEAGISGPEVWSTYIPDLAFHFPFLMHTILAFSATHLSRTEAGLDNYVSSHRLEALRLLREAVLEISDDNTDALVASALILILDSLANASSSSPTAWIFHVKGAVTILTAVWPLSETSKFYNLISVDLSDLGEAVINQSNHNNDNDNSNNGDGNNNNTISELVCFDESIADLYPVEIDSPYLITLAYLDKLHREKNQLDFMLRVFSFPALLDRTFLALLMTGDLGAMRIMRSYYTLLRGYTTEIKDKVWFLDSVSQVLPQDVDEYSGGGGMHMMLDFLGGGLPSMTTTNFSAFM
Method in brief: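 Universal all-10-mer Agilent arrays, double-stranded by primer extension on fresh or once-stripped slides, were probed with about 100-200 nM GST-tagged yeast transcription factors made by PURExpress. Fluorescent anti-GST detected bound protein, and masliner normalised the scans. E-scores from the Universal PBM Analysis Suite were given to each ungapped eight-base word pooled with its reverse complement.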

Sequence	PBM E-score
CACGTATC	0.132
CTTCTAAA	-0.0244
CGTATACA	0.46
ACTCGTAG	0.34
CCCTCTCC	-0.358
TCAAACAA	-0.155
TGTCGTAA	0.428
GGTCGTAA	0.417
ATCGTACC	0.479
GGACGAAA	0.108
AAACGAGA	0.463
AACGGTTA	0.27
AACTCGTC	0.102
AGCAGCCT	-0.102
CTTCGTAC	0.477
ATCTCGTG	0.193
CGTTCCAA	0.365
AACGTCGG	0.17
CCCTTCCA	-0.32
GCTGGCAC	-0.325
GATCCGGC	-0.0487
CAGGGCAA	-0.227
AGCCTTAC	-0.108
AGCCTGCG	-0.17

Sequence	PBM E-score
CCAACTTA	-0.115
TCGCTAAA	0.34
CCGAGTAG	0.0401
CCGTATAG	0.465
GGTACTGA	-0.0769
ACGAGCTA	0.39
AAACGCTT	0.00074
ACCTCACA	-0.106
CCTTCCGC	-0.184
CTACGGAC	-0.07
CATATACC	-0.0901
CGTACCTC	0.435
ATATTTAA	0.0866
CTCGTTAC	0.371
ACACGATG	0.17
AGGGTACA	-0.0565
GAATTGTC	-0.0741
AACGGCGT	0.242
AGGTCGGC	-0.138
AACTCGTG	0.228
GATACGAC	0.464
AAGATCAA	-0.0315
CACGACAC	0.147
TACATGGA	-0.119

Sequence	PBM E-score
GACGAAAA	0.196
GGTTACGA	0.381
AGCGCACG	0.097
TGTACACA	0.0209
GATTTGAC	0.202
AAAGGAGT	-0.131
AAAACGAT	0.257
ATTGTAGA	0.0824
ACACGACT	0.117
GACAGAGA	0.0187
ATTTCGTG	0.0706
AGACCACG	-0.221
AAAATACA	-0.0245
CAACGAGG	0.343
CGTTCGTA	0.461
AGTGCTGG	-0.152
AGTACCAT	0.0273
CTTACGCC	0.0486
CAGGCTTA	-0.245
GCTCGTAA	0.451
CTACGGCA	0.1
CACTCGTC	0.0448
CTTACGCA	0.0308
GTCTCGGA	0.242

Sequence	PBM E-score
ACACGAGC	0.275
GCCCGTAA	0.221
GATACGAA	0.445
CTACGAAG	0.297
AGACGGCG	-0.0146
GCACGACA	0.114
CCTAGCAG	-0.263
CGCCGTTC	0.362
AAAACGAG	0.362
AAGTTTGT	-0.176
AATACGAC	0.429
CTTTACGC	0.211
GCGAGCAA	0.198
ACCGTAGA	0.0719
CGAGTACA	0.246
ATGATACA	-0.0736
CGACGGGA	0.227
TAATCGAA	0.134
ATGTCGTA	0.446
CAGGACGA	-0.283
GCTACCTA	-0.156
AAGCGTTA	0.00424
